For 15 molecules, Potency, activity change, negative = inhibition and activation results are on record in PubChem BioAssay (NCATS).

Inconclusive results are not listed. A number with no mark means an inactive call. Calls of active or inactive are those of the source. The call rests on the fitted dose curve; in most records, active means well fitted curve in the direction sought with a large enough effect; inconclusive means small, poorly fitted or top-dose-only effect, or another doubt; inactive means no such curve, though single readings can be large; an effect the other way counts as inactive or inconclusive.

The target of experiment [1] is Rap guanine nucleotide exchange factor 3 (Homo sapiens) (UniProt O95398). Nature of the experiment: Confirmatory qHTS for antagonist of cAMP-regulated guanine nucleotide exchange factor 3 (EPAC1) (AID 1645880). Further: nearly all actives have a fitted effect of over 55% in size. Further: potency means the concentration at half of the fitted maximal effect.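 On activity, negative = inhibition: plate controls were DMSO only for no effect and full effect of the ATA control for full effect.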 As to conditions: EPAC1 Rap1B-BODIPY-GDP exchange, fluorescence; activity, negative = inhibition: at 115 µM (top of the series). An outline of the steps:
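Nucleotide exchange uses 100 nM EPAC1, 250 nM RAP1B-BODIPY-GDP and 50 uM GDP, with compounds in a concentration-titration series. After 5 min at room temperature, fluorescence (480 nm ex/540 nm em) is read every 5 min for 30 min. Data are normalized to control ATA and DMSO.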

The target is the same in experiment [2]. Nature of the experiment: Confirmatory qHTS for agonist of cAMP-regulated guanine nucleotide exchange factor 3 (EPAC1) (AID 1645881; further: nearly all actives have a fitted effect of over 75% in size; further: potency means the concentration at half of the fitted maximal effect;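 on activation: EPAC1 catalysed release of BODIPY-GDP from Rap1B seen as fluorescence loss; 100% = effect of cAMP agonist control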). (In general: qHTS replaces the single test concentration by a dilution series.)
The target is the same in experiment [3]. Nature of the experiment: Counterscreen qHTS for antagonist of cAMP-regulated guanine nucleotide exchange factor 3 (EPAC1) (AID 1645888).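 Further: fluorescence loss as bound BODIPY-GDP is released from Rap1B; % of control where 0% means no effect.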 An outline of the steps: (§1)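 Rap1B-BODIPY-GDP 250 nM + GDP 50 uM; cpds 7-pt, final 9.74 nM–152 uM (activator mode) or from 7.32 nM upwards (inhibitor mode); RT; FI 480/540 nm at 5 and 30 min, then ± cAMP, reread.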
(Counterscreens check selectivity or assay interference.)

Experiment [4] has the same target. Nature of the experiment: Counterscreen qHTS for agonist of cAMP-regulated guanine nucleotide exchange factor 3 (EPAC1) (AID 1645889). Further: nearly all actives have a fitted effect of over 40% in size. Further: potency means the concentration at half of the fitted maximal effect. On activation: % of control where 0% means no effect. In outline:
as §1

Sequence of Rap guanine nucleotide exchange factor 3 (Homo sapiens) (O95398 whole entry, looked up): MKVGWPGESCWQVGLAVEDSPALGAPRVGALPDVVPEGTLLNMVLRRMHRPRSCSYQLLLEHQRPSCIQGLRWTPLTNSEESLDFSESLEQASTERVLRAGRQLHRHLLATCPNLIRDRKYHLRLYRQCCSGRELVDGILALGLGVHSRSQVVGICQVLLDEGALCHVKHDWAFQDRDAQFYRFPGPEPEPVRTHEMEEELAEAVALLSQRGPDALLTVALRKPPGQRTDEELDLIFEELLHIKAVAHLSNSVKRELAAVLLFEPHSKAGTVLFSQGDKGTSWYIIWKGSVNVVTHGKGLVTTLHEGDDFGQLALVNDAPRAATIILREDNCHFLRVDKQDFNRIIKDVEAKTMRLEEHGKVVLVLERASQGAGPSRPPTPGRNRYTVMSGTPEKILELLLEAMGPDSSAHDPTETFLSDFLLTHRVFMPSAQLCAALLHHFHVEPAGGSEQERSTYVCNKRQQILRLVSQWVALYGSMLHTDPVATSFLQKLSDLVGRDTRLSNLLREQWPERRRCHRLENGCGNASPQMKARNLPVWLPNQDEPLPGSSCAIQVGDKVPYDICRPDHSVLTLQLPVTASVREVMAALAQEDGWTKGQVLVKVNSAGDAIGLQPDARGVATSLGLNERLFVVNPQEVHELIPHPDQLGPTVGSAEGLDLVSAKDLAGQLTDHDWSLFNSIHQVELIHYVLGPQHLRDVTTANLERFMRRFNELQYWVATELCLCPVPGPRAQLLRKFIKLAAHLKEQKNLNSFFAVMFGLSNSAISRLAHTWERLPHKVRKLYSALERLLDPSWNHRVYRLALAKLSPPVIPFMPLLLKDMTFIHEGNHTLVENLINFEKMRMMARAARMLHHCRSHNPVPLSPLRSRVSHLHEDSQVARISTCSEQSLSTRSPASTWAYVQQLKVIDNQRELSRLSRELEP

As to `COC(=O)c1ccc2nc(C3CCCCC3)c(Cc3ccccc3)n2c1`, the Potency entry in experiment [1] and in experiment [2] was “inactive” in each case. Further, the activity change, negative = inhibition in experiment [3] was 6.26% [at 30.8 µM]. Further, the activation in experiment [4] was 9.29% [at 30.8 µM].
For `CCCNC(=O)c1ccc(N2CCC3(CC2)CC(c2ccccc2)=NO3)c(NC(=O)c2ccccc2)c1`, the Potency result in experiment [1], in experiment [2], in experiment [3] and in experiment [4] was “inactive” each time.
Take `O=C(O)Cc1ccc(NC(=O)C(c2ccccc2)c2ccccc2)cc1`: the Potency entry in experiment [1] and in experiment [2] was “inactive” each time. Besides, the activity change, negative = inhibition in experiment [3] is -6.7% [at 30.8 µM]. For the same molecule, the activation in experiment [4] is 5.55% [at 30.8 µM].
Regarding `COC(=O)c1ccc2nc(-c3cccc(Br)c3)c(Cc3ccsc3)n2c1`, the Potency entry in experiment [1] and in experiment [2] was “inactive” each time. Also, the activity change, negative = inhibition in experiment [3] is -25% [at 30.8 µM]. In experiment [4], the activation was 17.8% [at 30.8 µM].
Turning to `Cc1ccc(S(=O)(=O)N2[C@@H](c3ccc(C(C)(C)C)cc3)C(C(=O)O)=CC[C@H]2c2ccc(Cl)cc2)cc1`, the Potency in experiment [1] was 33.8 µM (active). For the same molecule, the Potency entry in experiment [2] and in experiment [4] was “inactive” in each case.
As to `CC(=O)O[C@H]1c2ccccc2-c2ccccc2[C@@H]1OC(C)=O`, the Potency entry in experiment [1] and in experiment [2] was “inactive” throughout. Besides, in experiment [3], the activity change, negative = inhibition was -14.6% [at 30.8 µM]. Also, the activation in experiment [4] was 8.91% [at 30.8 µM].
Take `Cc1ccc(O)c(C(=O)c2cc(C#N)c(=O)n(-c3nccs3)c2)c1`: the Potency entry in experiment [1] and in experiment [3] was “inactive” in each case. Besides, the results for the Potency in experiment [2] and in experiment [4] were 100 µM (active) and 35.5 µM (active), respectively.
Regarding `Cc1ccc(-c2nn3cnnc3c3ccccc23)cc1C`, the Potency result in experiment [1] and in experiment [2] was “inactive” in each case. The activity change, negative = inhibition in experiment [3] was -44.9% [at 30.8 µM]. The activation in experiment [4] was 5.84% [at 30.8 µM].
As to `COc1ccc(N2C(=O)[C@H]3CCC=C[C@H]3[C@@H]2c2ccccc2Br)cc1`, the Potency result in experiment [1], in experiment [2] and in experiment [4] was “inactive” throughout.
Take `COc1ccc(S(=O)(=O)N2CCCC2)c(Cl)c1Cl`: the Potency result in experiment [1] and in experiment [2] was “inactive” each time. For the same molecule, the activity change, negative = inhibition in experiment [3] is 12.2% [at 30.8 µM]. The activation in experiment [4] is 0.265% [at 30.8 µM].
In the case of `Cc1ccc(C2N(c3cccc(Cl)c3)C(=O)N3CCCN23)cc1` (stereo not drawn), the Potency entry in experiment [1] and in experiment [2] was “inactive” each time. In addition, in experiment [3], the activity change, negative = inhibition was -4.78% [at 30.8 µM]. Moreover, the activation in experiment [4] is 3.03% [at 30.8 µM].
As for `Cc1cc(C)c(C(=O)c2ccccc2)c(C)c1`, the Potency result in experiment [1], in experiment [2], in experiment [3] and in experiment [4] was “inactive” each time.
As for `COc1ccc(C(=O)N(Cc2ccccc2)c2cccc(C)c2)cc1`, the Potency entry in experiment [1], in experiment [2], in experiment [3] and in experiment [4] was “inactive” in each case.
With `O=C(c1noc2c1CCc1ccccc1-2)N1CCCc2ccccc21`, the Potency result in experiment [1], in experiment [2], in experiment [3] and in experiment [4] was “inactive” throughout.
Consider `CNc1snc(C)c1C(=O)OCC(=O)Nc1ccc(C)cc1F`, for which the Potency result in experiment [1], in experiment [2], in experiment [3] and in experiment [4] was “inactive” in each case.
